# Key:
# [1] = target: Sphingosine kinase 1 (Homo sapiens) (UniProt Q9NYA1); settings: at 1 µM;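 further: mean SPHK1 inhibition value reported from the GSK PKIS kinase panel screen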
# [2] = target: T1, Sphingosine kinase 2 (Homo sapiens) (UniProt Q9NRA0); settings: at 0.1 µM
# T1 sequence (whole entry): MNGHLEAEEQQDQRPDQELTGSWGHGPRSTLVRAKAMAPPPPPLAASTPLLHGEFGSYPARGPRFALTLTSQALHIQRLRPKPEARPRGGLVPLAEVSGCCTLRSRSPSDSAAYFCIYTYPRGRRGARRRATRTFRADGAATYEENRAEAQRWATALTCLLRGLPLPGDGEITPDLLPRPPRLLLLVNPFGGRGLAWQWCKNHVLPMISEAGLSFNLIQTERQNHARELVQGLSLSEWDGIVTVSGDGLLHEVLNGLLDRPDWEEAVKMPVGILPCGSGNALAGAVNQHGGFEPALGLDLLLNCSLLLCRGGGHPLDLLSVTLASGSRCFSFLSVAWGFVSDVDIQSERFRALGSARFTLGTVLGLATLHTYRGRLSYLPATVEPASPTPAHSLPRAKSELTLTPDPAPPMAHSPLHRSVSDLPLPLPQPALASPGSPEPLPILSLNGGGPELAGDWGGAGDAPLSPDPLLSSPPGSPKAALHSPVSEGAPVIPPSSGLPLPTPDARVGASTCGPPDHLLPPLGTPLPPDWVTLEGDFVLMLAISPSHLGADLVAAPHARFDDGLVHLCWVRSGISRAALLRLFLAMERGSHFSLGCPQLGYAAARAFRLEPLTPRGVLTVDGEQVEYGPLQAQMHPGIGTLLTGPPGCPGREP
# [3] = target: T1, Sphingosine kinase 2 (Homo sapiens); settings: at 1 µM
# [4] = target: Casein kinase II subunit alpha (Homo sapiens) (UniProt P68400); settings: at 0.1 µM
# Casein kinase II subunit alpha (Homo sapiens), sequence (P68400 whole entry, looked up): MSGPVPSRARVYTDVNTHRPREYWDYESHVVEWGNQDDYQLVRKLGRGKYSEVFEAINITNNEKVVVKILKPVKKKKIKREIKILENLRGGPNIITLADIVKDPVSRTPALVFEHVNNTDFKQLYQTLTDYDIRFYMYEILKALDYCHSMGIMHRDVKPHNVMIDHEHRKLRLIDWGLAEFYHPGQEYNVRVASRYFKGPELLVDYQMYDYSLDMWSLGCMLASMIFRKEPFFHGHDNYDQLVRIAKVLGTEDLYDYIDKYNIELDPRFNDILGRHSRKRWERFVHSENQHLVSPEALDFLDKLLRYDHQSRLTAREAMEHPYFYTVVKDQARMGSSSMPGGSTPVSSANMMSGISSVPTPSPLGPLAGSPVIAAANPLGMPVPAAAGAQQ
# [5] = target: Casein kinase II subunit alpha (Homo sapiens) (UniProt P68400); settings: at 1 µM
# [6] = target: T2, Inhibitor of nuclear factor kappa-B kinase subunit alpha (Homo sapiens) (UniProt O15111); settings: at 0.1 µM
# T2 sequence (whole entry): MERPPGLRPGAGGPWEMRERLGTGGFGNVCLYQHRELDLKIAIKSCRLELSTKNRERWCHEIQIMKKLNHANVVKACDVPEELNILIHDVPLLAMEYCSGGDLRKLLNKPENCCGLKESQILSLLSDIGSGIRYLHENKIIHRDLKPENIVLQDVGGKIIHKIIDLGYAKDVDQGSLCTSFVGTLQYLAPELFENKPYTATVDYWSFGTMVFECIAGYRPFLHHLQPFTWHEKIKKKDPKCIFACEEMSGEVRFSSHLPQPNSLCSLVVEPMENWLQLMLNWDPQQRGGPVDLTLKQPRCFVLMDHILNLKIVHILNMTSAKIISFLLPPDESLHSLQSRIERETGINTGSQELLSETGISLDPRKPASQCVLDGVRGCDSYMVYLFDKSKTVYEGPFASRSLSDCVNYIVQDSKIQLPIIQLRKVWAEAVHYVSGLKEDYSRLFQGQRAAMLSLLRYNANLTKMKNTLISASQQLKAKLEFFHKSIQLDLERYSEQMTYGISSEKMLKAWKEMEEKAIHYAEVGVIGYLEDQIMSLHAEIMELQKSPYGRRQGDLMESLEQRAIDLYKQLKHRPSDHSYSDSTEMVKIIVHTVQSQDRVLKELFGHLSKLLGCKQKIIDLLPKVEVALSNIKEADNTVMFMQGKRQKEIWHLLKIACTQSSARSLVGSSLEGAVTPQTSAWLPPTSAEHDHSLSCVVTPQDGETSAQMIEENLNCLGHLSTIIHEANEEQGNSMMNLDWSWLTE
# [7] = target: T2, Inhibitor of nuclear factor kappa-B kinase subunit alpha (Homo sapiens); settings: at 1 µM
# [8] = target: T3, Inhibitor of nuclear factor kappa-B kinase subunit beta (Homo sapiens) (UniProt O14920); settings: at 0.1 µM
# T3 sequence (whole entry): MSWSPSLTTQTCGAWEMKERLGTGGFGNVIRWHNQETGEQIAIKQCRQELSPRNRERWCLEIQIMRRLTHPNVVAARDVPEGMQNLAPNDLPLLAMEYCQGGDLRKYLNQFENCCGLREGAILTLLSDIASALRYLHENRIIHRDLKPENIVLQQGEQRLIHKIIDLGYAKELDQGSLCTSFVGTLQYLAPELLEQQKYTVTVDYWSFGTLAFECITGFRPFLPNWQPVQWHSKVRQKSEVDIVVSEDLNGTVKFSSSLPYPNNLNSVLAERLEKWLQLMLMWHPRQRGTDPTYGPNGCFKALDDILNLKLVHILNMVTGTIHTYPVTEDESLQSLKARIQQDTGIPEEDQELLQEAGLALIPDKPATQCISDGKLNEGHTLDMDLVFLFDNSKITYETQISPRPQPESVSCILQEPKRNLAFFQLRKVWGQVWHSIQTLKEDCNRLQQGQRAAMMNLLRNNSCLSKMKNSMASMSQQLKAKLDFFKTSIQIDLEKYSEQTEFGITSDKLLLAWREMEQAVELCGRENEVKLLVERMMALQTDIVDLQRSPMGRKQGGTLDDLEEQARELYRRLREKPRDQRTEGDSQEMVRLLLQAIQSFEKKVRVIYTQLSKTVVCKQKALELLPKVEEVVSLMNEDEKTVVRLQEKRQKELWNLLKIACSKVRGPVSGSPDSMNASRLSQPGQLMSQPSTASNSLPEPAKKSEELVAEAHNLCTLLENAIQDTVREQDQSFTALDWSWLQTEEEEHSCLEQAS
# [9] = target: T3, Inhibitor of nuclear factor kappa-B kinase subunit beta (Homo sapiens); settings: at 1 µM
# [10] = target: T4, Inhibitor of nuclear factor kappa-B kinase subunit epsilon (Homo sapiens) (UniProt Q14164); settings: at 0.1 µM
# T4 sequence (whole entry): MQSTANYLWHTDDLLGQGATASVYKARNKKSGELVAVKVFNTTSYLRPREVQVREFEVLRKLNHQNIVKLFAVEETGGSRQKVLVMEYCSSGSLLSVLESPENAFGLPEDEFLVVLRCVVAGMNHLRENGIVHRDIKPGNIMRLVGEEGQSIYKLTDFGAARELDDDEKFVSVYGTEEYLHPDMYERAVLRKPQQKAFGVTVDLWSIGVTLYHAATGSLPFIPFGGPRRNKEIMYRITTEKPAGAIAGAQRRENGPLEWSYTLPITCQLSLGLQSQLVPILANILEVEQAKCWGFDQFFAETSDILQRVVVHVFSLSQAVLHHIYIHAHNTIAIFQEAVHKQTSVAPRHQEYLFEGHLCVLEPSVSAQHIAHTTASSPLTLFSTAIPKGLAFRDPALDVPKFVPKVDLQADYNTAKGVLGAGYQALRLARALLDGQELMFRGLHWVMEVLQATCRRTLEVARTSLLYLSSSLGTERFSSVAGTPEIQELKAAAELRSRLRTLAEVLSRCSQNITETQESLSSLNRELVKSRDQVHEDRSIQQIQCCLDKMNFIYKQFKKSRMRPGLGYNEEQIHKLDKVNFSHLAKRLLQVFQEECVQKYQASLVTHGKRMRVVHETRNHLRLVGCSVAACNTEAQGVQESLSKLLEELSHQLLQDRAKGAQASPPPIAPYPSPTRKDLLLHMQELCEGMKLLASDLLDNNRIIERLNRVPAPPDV
# [11] = target: T4, Inhibitor of nuclear factor kappa-B kinase subunit epsilon (Homo sapiens); settings: at 1 µM
# [12] = target: T5, Serine/threonine-protein kinase Nek1 (Homo sapiens) (UniProt Q96PY6); settings: at 0.1 µM
# T5 sequence (whole entry): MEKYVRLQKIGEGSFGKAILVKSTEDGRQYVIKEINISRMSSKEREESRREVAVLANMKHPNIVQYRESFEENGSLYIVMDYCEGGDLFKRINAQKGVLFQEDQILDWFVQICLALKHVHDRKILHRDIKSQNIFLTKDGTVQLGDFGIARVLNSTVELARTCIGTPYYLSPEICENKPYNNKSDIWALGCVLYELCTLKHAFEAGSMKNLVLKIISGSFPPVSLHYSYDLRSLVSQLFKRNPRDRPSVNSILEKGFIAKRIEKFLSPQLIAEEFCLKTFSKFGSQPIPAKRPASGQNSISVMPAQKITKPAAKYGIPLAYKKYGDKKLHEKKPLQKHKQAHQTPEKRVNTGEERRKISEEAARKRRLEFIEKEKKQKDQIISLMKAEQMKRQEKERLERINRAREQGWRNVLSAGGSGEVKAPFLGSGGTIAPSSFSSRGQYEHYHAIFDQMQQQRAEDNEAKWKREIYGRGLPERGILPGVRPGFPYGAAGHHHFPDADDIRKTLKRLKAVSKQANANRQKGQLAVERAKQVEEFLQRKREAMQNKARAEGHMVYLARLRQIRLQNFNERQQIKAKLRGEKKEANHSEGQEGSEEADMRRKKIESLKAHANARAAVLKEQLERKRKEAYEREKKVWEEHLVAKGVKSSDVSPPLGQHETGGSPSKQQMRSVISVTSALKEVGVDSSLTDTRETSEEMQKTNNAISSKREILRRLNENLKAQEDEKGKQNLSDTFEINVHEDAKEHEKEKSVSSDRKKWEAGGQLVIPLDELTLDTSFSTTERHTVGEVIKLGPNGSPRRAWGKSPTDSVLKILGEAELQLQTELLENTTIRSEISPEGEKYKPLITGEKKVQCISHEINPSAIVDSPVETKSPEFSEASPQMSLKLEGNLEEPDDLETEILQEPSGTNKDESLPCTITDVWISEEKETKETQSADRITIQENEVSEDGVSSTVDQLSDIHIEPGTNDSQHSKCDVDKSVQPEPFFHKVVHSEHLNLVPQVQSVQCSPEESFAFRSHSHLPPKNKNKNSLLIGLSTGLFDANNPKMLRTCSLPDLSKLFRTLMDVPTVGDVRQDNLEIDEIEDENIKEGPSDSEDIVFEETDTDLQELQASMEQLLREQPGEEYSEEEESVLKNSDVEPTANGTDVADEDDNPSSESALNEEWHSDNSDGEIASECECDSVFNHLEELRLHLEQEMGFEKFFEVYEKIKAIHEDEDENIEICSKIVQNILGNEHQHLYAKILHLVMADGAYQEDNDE
# [13] = target: T5, Serine/threonine-protein kinase Nek1 (Homo sapiens); settings: at 1 µM
# [14] = target: T6, Serine/threonine-protein kinase Nek2 (Homo sapiens) (UniProt P51955); settings: at 0.1 µM
# T6 sequence (whole entry): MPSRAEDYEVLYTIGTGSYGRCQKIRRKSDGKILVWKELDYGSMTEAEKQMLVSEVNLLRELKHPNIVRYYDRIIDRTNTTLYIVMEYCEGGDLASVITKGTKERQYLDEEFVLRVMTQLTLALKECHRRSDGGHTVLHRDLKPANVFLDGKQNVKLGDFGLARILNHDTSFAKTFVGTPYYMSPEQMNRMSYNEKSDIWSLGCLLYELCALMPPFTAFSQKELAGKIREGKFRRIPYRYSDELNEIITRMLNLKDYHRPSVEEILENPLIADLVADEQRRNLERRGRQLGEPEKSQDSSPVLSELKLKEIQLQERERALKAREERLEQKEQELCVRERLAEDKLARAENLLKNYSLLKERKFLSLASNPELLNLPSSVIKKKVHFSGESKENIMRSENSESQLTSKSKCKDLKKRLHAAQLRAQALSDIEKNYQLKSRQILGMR
# [15] = target: T6, Serine/threonine-protein kinase Nek2 (Homo sapiens); settings: at 1 µM
# [16] = target: Serine/threonine-protein kinase Nek6 (Homo sapiens) (UniProt Q9HC98); settings: at 0.1 µM
# Serine/threonine-protein kinase Nek6 (Homo sapiens), sequence (Q9HC98 whole entry): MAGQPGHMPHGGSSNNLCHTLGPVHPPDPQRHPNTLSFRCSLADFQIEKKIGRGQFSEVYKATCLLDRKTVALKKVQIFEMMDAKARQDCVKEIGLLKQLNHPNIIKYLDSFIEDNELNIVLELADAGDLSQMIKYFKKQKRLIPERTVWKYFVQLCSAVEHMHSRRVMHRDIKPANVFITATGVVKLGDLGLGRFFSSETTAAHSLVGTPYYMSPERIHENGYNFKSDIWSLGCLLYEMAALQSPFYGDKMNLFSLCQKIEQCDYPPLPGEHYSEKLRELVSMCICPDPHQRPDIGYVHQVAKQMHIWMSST
# [17] = target: Serine/threonine-protein kinase Nek6 (Homo sapiens) (UniProt Q9HC98); settings: at 1 µM
# [18] = target: Serine/threonine-protein kinase Nek7 (Homo sapiens) (UniProt Q8TDX7); settings: at 0.1 µM
# Serine/threonine-protein kinase Nek7 (Homo sapiens), sequence (Q8TDX7 whole entry, looked up): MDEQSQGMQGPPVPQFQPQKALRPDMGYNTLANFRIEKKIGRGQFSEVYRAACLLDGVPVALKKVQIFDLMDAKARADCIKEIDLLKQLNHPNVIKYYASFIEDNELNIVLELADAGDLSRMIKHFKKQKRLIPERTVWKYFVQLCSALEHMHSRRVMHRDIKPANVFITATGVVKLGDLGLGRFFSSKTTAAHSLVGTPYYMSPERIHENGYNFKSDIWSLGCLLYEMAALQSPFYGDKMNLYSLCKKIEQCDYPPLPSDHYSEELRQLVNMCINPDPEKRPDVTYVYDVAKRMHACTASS
# [19] = target: Serine/threonine-protein kinase Nek7 (Homo sapiens) (UniProt Q8TDX7); settings: at 1 µM
# [20] = target: T7, Serine/threonine-protein kinase Nek9 (Homo sapiens) (UniProt Q8TD19); settings: at 0.1 µM;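 further: reported value is the mean percent inhibition of NEK9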
# T7 sequence (whole entry): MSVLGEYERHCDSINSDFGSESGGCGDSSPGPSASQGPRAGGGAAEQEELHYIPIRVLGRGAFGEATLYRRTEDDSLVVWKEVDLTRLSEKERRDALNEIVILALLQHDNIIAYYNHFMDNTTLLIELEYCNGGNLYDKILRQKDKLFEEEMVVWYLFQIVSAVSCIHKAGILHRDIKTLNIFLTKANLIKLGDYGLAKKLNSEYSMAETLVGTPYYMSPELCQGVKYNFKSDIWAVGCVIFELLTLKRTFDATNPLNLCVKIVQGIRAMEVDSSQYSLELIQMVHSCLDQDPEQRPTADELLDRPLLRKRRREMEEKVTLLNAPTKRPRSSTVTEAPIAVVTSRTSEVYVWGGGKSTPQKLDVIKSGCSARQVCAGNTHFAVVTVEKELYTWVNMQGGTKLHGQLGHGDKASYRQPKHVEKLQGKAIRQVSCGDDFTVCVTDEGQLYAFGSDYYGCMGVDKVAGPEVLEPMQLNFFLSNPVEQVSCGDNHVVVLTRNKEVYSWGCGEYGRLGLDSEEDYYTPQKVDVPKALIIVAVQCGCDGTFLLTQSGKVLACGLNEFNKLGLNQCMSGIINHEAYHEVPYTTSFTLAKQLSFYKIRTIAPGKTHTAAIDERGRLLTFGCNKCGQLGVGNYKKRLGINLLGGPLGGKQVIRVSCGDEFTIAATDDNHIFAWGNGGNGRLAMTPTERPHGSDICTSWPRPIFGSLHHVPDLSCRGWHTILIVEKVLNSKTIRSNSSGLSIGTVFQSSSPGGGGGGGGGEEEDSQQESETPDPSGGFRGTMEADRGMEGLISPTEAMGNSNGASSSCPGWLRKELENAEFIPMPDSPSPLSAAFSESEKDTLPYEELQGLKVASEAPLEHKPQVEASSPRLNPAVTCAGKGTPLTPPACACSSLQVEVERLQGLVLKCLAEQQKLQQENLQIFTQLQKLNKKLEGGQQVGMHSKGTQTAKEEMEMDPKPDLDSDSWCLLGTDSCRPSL
# Sphingosine kinase 1 (Homo sapiens), sequence (Q9NYA1 whole entry): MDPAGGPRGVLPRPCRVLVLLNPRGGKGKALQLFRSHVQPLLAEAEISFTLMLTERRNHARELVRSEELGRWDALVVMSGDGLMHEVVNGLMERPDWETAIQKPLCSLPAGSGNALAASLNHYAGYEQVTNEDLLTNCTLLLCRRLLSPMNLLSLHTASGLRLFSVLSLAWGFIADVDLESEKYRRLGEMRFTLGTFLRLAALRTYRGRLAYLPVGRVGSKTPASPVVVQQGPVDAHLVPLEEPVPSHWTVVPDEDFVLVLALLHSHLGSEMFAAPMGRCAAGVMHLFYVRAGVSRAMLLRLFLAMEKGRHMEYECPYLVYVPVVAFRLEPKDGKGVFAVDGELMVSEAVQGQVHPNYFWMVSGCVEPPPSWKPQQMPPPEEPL
structure (smiles),measurement,setting,value
COc1cc2ncn(-c3cc(OCCc4ccccc4)c(C(N)=O)s3)c2cc1OC,inhibition,[1],-2.62%
same,inhibition,[2],-3.06%
same,inhibition,[3],0.29%
same,inhibition,[4],1.36%
same,inhibition,[5],-0.04%
same,inhibition,[6],6.65%
same,inhibition,[7],1.12%
same,inhibition,[8],3.03%
same,inhibition,[9],0.18%
same,inhibition,[10],2.79%
same,inhibition,[11],2.69%
same,inhibition,[12],1.71%
same,inhibition,[13],1.3%
same,inhibition,[14],2.3%
same,inhibition,[15],4.49%
same,inhibition,[16],-0.94%
same,inhibition,[17],1.69%
same,inhibition,[18],3.01%
same,inhibition,[19],2.45%
same,inhibition,[20],1.66%

# — ChEMBL document CHEMBL1961873, “Compounds: GSK PKIS; Assays: Nanosyn kinase panel” (2012)
